Source: PubChem
An excerpt weighted towards active compounds, which were near 19% of everything screened.
TDP1 cell noCPT – qHTS for Inhibitors of human tyrosyl-DNA phosphodiesterase 1 (TDP1): qHTS in cells in absence of CPT | hit rate 15% among 420,000 | DT40 Tdp1-/- hTDP1 cells, no CPT, ATP luminescence, 48 h | AID 686978, 2013 | Potency, µM (titrated, usually from 46.2 µM), inactives show top-dose activity change, negative = growth inhibition, most hits filed as inhibitors; note: potency is the fitted concentration of half-maximal effect; nearly all actives have a fitted effect of over 55% in size
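Luminescent ATP content (CellTiter-Glo) served as the growth readout. Knockout chicken DT40 cells expressing human TDP1 were exposed to compounds without camptothecin for a minimum 48 hr at 37 °C.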
DT40 TDP1 CPT – DT40-hTDP1 cell growth loss with CPT; chicken DT40 Tdp1-/-;hTDP1 cells + 20 nM CPT, ATP luminescence, 48 h; Potency, µM (doses to about 46.2 µM), for the others: at the top dose activity change, negative = growth inhibition, usual class: inhibitors; hit rate 12% among 420,000; AID 686979; note: potency is the fitted concentration of half-maximal effect; nearly all actives have a fitted effect of over 55% in size
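Chicken DT40 Tdp1-/- cells complemented with human TDP1, 400 cells/well, exposed to compounds plus 20 nM camptothecin for at least 48 h at 37 C; viability read as ATP content by CellTiter-Glo luminescence.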
IL-1B inflam inh – inflammasome signaling inhibition, IL-1 beta readout | activity change, % at 57.5 µM | hit rate 4.7% among 360,000 | THP-1 LPS/ATP IL-1B secretion, AlphaLISA, 16 h; hits give low values | AID 743279; in the data active = activity change below about -50%; inconclusive = mostly about -30% to -49%
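THP-1 cells pretreated 1 hr with compounds (up to 57.5 uM final), then stimulated with LPS (250 ng/mL final) plus ATP (1.25 mM final); secreted IL-1B measured by AlphaLISA after 16 hr, decreased signal indicating inhibition.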
HT1080 IDH1KD tx – toxicity to HT-1080 IDH1 knockdown cells (counter line); HT-1080 IDH1 knockdown viability, ATP luminescence, 48 h; AID 686971; hit rate 2% among 360,000; Potency, µM (titrated, usually from 46.1 µM), for the others: top-dose activity, negative = toxicity, most hits filed as cytotoxic;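 note: potency is the fitted concentration of half-maximal effect; 0% = DMSO wells and -100% = cell-free medium wells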
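Knockdown cells (IDH1KD HT-1080) received compounds 2 h after plating at 750 cells/well and were kept 48 h at 37 °C in 5% FBS RPMI. A CellTiter-Glo luminescence read gave % activity for curve fitting.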
HT1080-NT tox – kills 2HG-producing HT-1080-NT fibrosarcoma cells | HT-1080-NT fibrosarcoma viability, CellTiter-Glo ATP luminescence, 48 h | Potency, µM (top dose mostly 46.1 µM), for inactives: at the top dose activity, negative = less viability, usual class: cytotoxic | hit rate 1.6% among 360,000 | AID 686970;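 note: NT is the 2HG producing partner of a matched IDH1 knockdown line; potency is the fitted concentration of half-maximal effect; 0% = DMSO-treated cells and -100% = media-only wells without cells; nearly all actives have a fitted effect of over 55% in size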
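Luminescent CellTiter-Glo readout after 48 hours of compound exposure at 37 degrees C defined viability of HT-1080-NT cells. Activity was normalized to DMSO wells and cell-free media wells; concentration-response curves were fitted and assigned curve classes.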
* = called active by the depositor; ? = inconclusive; · = no result shown; [ ] = dose if it differs, or a comment. Unless noted, calls come from the whole dose curve; as a rule, active = well fitted curve in the direction sought with a large enough effect; inconclusive = small, poorly fitted or top-dose-only effect, or another doubt; inactive = no such curve, though single readings can be large; an effect the other way counts as inactive or inconclusive. Unless noted, % is set by controls: 0 for no effect and ±100 for the full control effect.

SMILES | TDP1 cell noCPT | DT40 TDP1 CPT | IL-1B inflam inh | HT1080 IDH1KD tx | HT1080-NT tox
COc1ccc(-c2cn3nc(N4CCCC(C(=O)Nc5cccc(OC)c5)C4)sc3n2)cc1 (stereo unspecified) | 23µM* | 21µM* | · | · | ·
COc1ccc(C/C(C)=N/NC(=S)Nc2ccc(C(C)C)cc2)cc1 | ? | ? | 24 | 4% | 8%
Cc1sc2ncnc(NCC(O)c3ccc([N+](=O)[O-])cc3)c2c1C (stereo unspecified) | 2.9µM* | 7.3µM* | -55* | ? | ?
COc1ccc2c(C)nc(N/C(N)=N/S(=O)(=O)c3ccc(C)cc3)nc2c1 | ? | ? | ? | -22% | -22%
CC(=O)NC(=S)NNC(=O)C(c1ccccc1)c1ccccc1 | 21µM* | 13µM* | 58 | -22% | 0%
CCOC(=O)c1[nH]c2ccc(Br)cc2c1NC(=O)CCN1CCCC(C)(C)C1 | 26µM* | ? | -11 | -17% | -12%
Cc1ccc([C@@H]2[C@@H]3C(=O)N(C)C(=O)[C@@H]3[C@]3(Cc4ccccc4)C(=O)N(Cc4ccccn4)CC(=O)N23)o1 | 3% | -1% | 0 | 11% | 11%
COc1cc(C#Cc2c(C=O)n(C)c3ccccc23)cc(OC)c1 | 23µM* | ? | 28 | 13% | 0%
CCOc1ccc(CN2CCN(Cc3ccc4c(c3)c3ccccc3n4CC)CC2)cc1 | 15µM* | ? | · | · | ·
CCN(CC(=O)NCc1cccs1)C(=O)c1cccc(S(=O)(=O)N(C)C)c1 | -14% | -7% | 11 | 19% | 1%
O=C(COc1ccccc1)N1c2ccccc2Sc2ccccc21 | -49% | -37% | -1 | ? | -4%
Cc1ncc2c(c1CNC(=O)CN1CCCC1)CCN(C(=O)c1ccc(F)cc1F)C2 | -16% | -6%[9.04 µM] | · | · | ·
CCc1cccc2c(C(=O)COC(=O)[C@@H]3CC(O)CN3S(=O)(=O)c3ccccc3[N+](=O)[O-])c[nH]c12 (stereo partly specified) | 21µM* | 23µM* | -76* | ? | ?
CCOc1ccc(C2C(C(=O)Nc3ccc(C)cc3C)=C(C)Nc3c(C(=O)Nc4ccc(C)cc4)cnn32)cc1OC (stereo unspecified) | -6% | -13% | · | · | ·
CN1CCCC1CCNc1ccc2sc3ccccc3c(=O)c2c1 (stereo unspecified) | ? | ? | -66* | ? | ?
CC(C)CC(NC(=O)C1CCC(C)CC1)C(=O)N1CCN(c2ccccn2)CC1 (stereo unspecified) | 23µM* | 16µM* | -18 | 0% | -8%
Cc1cnc(NC(=O)c2cc(-c3ccccc3)nn2-c2ccccc2)s1 | -21% | -2% | -2 | 8% | 9%
O=C(/C=C/c1ccccc1)OCCCN=C1NS(=O)(=O)c2ccccc21 | ? | -21% | 80 | -21% | -3%
CCCCCCSc1ccc(-c2nc3ccc(Cl)cn3c2NCCCC)cc1OC | ? | ? | -15 | 3% | 1%
COc1ccccc1CN1CCCC(n2cc(C(=O)N3CCCC3)nn2)C1 (stereo unspecified) | ? | 42%[9.04 µM] | · | · | ·
CC(=O)Nc1ccc(N2N=C(C)C(N=Nc3ccccc3)C2=O)cc1 (stereo unspecified) | -24% | -10% | 16 | 8% | -1%
COc1ccc(-n2ncc3c(=O)n(CC(=O)N4CCCc5ccccc54)cnc32)cc1 | 23µM* | ? | -7 | 3% | -1%
CCCS(=O)(=O)NCc1ccc2c(c1)cc(C)n2C | -24% | -24% | -69* | -2%[9.24 µM] | ?
N#Cc1c(N2CCCCC2)nc(N)c2c(N)nc3c(c12)CC(c1ccccc1)O3 (stereo unspecified) | 11µM* | ? | -9 | -24% | -17%
O=C(NNC(=S)Nc1ccccc1Cl)c1ccncc1 | 0% | 10% | 17 | -2% | 0%
SMILES | TDP1 cell noCPT | DT40 TDP1 CPT | IL-1B inflam inh | HT1080 IDH1KD tx | HT1080-NT tox
C/C(=N\NC(=O)c1ccc(Cl)cc1)c1cccnc1 | 6% | -3% | -14 | 1% | -3%
O=c1c2ccccc2nc2sc3ccccc3n12 | 13µM* | ? | 18 | -19% | -25%
Cc1ccc(S(=O)(=O)N2CCN(C(=O)CN3C(=O)NC(C)(c4ccc5ccccc5c4)C3=O)CC2)cc1 (stereo unspecified) | ? | ? | -12 | 0% | -9%
COCCn1c(=O)c(-c2ccc(OC)cc2)nc2cnc(N3CCOCC3)nc21 | -3% | 2% | · | · | ·
CCOc1ccccc1CN1CCNC(=O)C1CC(=O)N(C)Cc1nonc1C (stereo unspecified) | 1% | ? | -57* | -3% | -8%
COc1cc(CNc2ncnc3c2ncn3[C@H]2CN(CCN3CCOCC3)C[C@@H](CO)O2)cc(OC)c1OC | -7% | -3% | 21 | 6% | 8%
COc1ccc(OC)c2sc(NC(=O)CCSc3ccccc3)nc12 | -26% | -35% | 18 | -21% | -16%
O=C(NNC1=C(C(=O)C(F)(F)F)CCC1)c1ccc(Cl)cc1 | ? | ? | 82 | 7.9µM* | ?
COc1ccc(CNC(=O)c2cccc3c(-c4cnn(C)c4)coc23)cc1OC | ? | ? | ? | ? | 23µM*
O=C(OCc1cn([C@H]2CN(C(=O)C3CCCCC3)[C@@H](c3ccc(Cl)cc3)C[C@@H]2O)nn1)c1ccccc1 | 21µM* | ? | -20 | -10% | -15%
COC(=O)N1CCN(c2ccc(Cl)c(Cl)c2)CC1 | ? | ? | -7 | 6% | -2%
Cc1ccccc1OCC(=O)N/N=C/c1cn(C)c2ccccc12 | -23% | 12% | 13 | 0% | 0%
CC(C)C[C@@H]1Cc2[nH]c(=S)[nH]c(=O)c2[C@H](C)O1 | ? | 0% | 16 | 2% | 6%
CO[C@H]1C[C@@H]2CC[C@@H](C)[C@@](O)(O2)C(=O)C(=O)N2CCCC[C@H]2C(=O)O[C@H]([C@H](C)C[C@@H]2CC[C@@H](OCCO)[C@H](OC)C2)CC(=O)[C@H](C)/C=C(\C)[C@@H](O)[C@@H](OC)C(=O)[C@H](C)C[C@H](C)/C=C/C=C/C=C/1C | 0.027µM* | 0.042µM* | · | · | ·
CC(C)(C)NC(=O)CSc1ncnc2c1nnn2Cc1ccccc1Cl | ? | ? | -60* | ? | ?
COc1ccc(OC)c(NS(=O)(=O)c2ccc3c(c2)CCC(=O)N3)c1 | -12% | -12% | 35 | -18% | 2%
COc1ccc(-c2ccc(CN3C(C)C(=O)N(Cc4cn(CC5CCCCC5)nn4)CCS3(=O)=O)cc2)cc1 (stereo unspecified) | 10µM* | 15µM* | 5 | ? | -10%
CCOc1ccc(-n2ccnc(SCC(=O)Nc3ccc(OC)cc3OC)c2=O)cc1 | 23µM* | 21µM* | -10 | -20% | -19%
CC(O)(c1ccccc1)c1nc(-c2ccc(S(C)(=O)=O)cc2)cs1 (stereo unspecified) | ? | -21% | 10 | -2% | -1%
